# Compound activity (PubChem BioAssay)
# Anthrax LF inh2: anthrax lethal factor protease inhibition; P15917; 0.12% of 360,000 active; inhibition, % at 10 µM; multiplex microsphere protease cleavage assay, LF; AID 588501; also: plate controls were buffer without enzyme for full effect and enzyme alone for no effect
# Target sequence (P15917 whole entry, looked up): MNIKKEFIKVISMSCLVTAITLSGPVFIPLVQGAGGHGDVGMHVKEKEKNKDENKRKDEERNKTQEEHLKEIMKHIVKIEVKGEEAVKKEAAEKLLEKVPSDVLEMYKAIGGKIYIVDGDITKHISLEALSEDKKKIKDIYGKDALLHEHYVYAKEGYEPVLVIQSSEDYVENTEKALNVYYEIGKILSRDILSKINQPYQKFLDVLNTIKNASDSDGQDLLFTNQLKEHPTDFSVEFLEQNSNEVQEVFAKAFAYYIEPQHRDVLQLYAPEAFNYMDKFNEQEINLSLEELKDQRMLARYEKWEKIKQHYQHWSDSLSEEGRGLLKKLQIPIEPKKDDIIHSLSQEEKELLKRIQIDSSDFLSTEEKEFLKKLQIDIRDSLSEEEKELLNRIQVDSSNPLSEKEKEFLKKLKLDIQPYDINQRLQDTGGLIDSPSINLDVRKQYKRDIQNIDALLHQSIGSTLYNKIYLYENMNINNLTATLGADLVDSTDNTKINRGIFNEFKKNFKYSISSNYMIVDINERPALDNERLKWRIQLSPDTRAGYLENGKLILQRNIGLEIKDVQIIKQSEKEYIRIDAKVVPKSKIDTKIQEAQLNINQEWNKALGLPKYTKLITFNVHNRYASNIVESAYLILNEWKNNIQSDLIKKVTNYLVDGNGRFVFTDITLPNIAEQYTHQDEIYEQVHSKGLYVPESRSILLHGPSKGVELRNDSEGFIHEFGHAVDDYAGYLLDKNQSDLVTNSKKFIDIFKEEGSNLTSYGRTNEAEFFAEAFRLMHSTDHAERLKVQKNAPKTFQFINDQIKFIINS
# BoNT-A LC inh2: inhibitors of Botulinum neurotoxin A light chain protease | multiplex microsphere protease substrate cleavage, flow cytometry | inhibition, % at 10 µM | 0.17% of 360,000 active | AID 588499; also: plate controls were buffer without enzyme for full effect and enzyme alone for no effect
# BoNT-F LC inh: inhibitors of Botulinum neurotoxin F light chain protease; Multiplex microsphere protease cleavage assay, flow cytometry; 0.22% of 360,000 active; inhibition, % at 10 µM; in the data active = inhibition above about 35%, passing the limit was not always enough; inconclusive = no clear call, values can overlap the other calls; also: plate controls were buffer without enzyme for full effect and enzyme alone for no effect
# SSB-PriA inh: inhibitors of Klebsiella pneumoniae PriA binding to SSB C-terminal tail; AlphaScreen SSBct-PriA binding, biotinylated peptide; inhibition, % at 33 µM; 0.6% of 430,000 active; AID 1272365; in the data active = inhibition mostly above about 37%, no sharp cut-off; inactive = mostly below about 20%;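 also: plate controls were negative control peptide for no effect and reference peptide for full effect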
# Autofluor counter: flagged as autofluorescent in microsphere protease counterscreen. fluorescence intensity (test concentration not listed). 3.1% of 360,000 active. compound autofluorescence counterscreen, microsphere flow cytometry; active compounds read high; in the data active = fluorescence intensity above about 16000; inconclusive = no clear call, values can overlap the other calls
# * hit, by the source's call; ? = inconclusive; · = no result given. Shown are actives, neighbours in structure and some others; about 3.1% of the full set was active somewhere. Rule as the data show it, unless noted: active = inhibition above about 30%; inconclusive = no clear call, values can overlap the other calls; inactive = below that.
SMILES,Anthrax LF inh2,BoNT-A LC inh2,BoNT-F LC inh,SSB-PriA inh,Autofluor counter
COc1cc2sc(-c3ccccc3OC)c(-c3ccc(OCCN4CCCCC4)cc3)c2cc1OC,-2.4,-0.8,-13.2,46.5*,4187
c1ccc2c(CSc3nnc(-c4ccncc4)o3)cccc2c1,1.9,-1.0,-0.9,-16.7,23894*
CC1Cc2ccccc2N1CC(=O)NC(=O)NCc1ccco1 (stereo not given),11.1,15.5,-9.8,4.8,17928*
Cn1c(CSc2nc3ccccc3s2)nc2ccccc21,-3.1,-3.1,-4.7,1.0,22150*
CCOC(=O)N1CCSC(c2ccccc2Cl)CC1 (stereo not given),·,·,·,-28.0,·
CCOC(=O)c1ccccc1NC(=O)CSc1nnc2n1CCN2c1ccc(OCC)cc1,·,·,·,-1.0,·
CCOC(=O)C1CCN(C(=O)CCNC(=O)c2cc(OC)c(OC)c(OC)c2)CC1,-4.1,-0.7,-0.6,-1.2,16426*
COC(=O)c1c(-c2ccco2)csc1NC(=O)CN1CCC(C)CC1,·,·,·,-1.0,·
COc1ccc(NC(=O)Nc2c(C)n(-c3ccccc3)c(=O)n2C)cc1OC,4.7,0.4,4.9,4.1,3343
COCCNC(=O)N1CCC(Cn2cnc3cc(C)c(C)cc32)CC1,·,·,·,0.0,·
O=C(NCCS(=O)(=O)NCc1cccs1)c1ccc2c(c1)OCO2,·,·,·,-16.0,·
Cc1cc(NC(=O)CCCC(=O)N(CC(=O)NCCc2ccccc2)Cc2ccc(F)cc2)no1,-4.8,-2.8,-4.0,-11.5,20415*
CC(C)(C)NS(=O)(=O)c1ccc(NS(C)(=O)=O)cc1,-0.9,?,-2.7,-8.8,16636*
O=C(CN1CCC2(CC1)N=C(c1ccc(Br)cc1)C(=O)N2)NCc1ccc(F)cc1,·,·,·,-11.0,·
O=C(CCCC(=O)c1ccccc1)NCc1cncc(-c2cccs2)c1,·,·,·,-7.0,·
Cc1oncc1C(=O)N1CCN(c2ccc(-n3cncn3)nn2)CC1,·,·,·,-2.0,·
CN(C)c1ccc(C(=O)Nc2cc(C(F)(F)F)ccc2-n2cncn2)cc1,-5.9,0.4,?,-17.9,4135
COc1ccccc1N(CC(=O)N1CCc2ccccc2C1)S(C)(=O)=O,3.6,0.2,-5.5,-2.4,4823
CCS(=O)(=O)Nc1cccc(C2=NN(S(=O)(=O)c3ccccc3)C(c3cccs3)C2)c1 (stereo not given),0.0,-2.4,-3.9,-1.7,22079*
COC(=O)N1CCC(CNC(=O)C(=O)Nc2ccccc2C(F)(F)F)CC1,·,·,·,-10.0,·
O=C(N/N=C1\C(=O)c2cccc3cccc1c23)c1ccc(O)cc1,-2.3,0.3,-0.9,·,4427
CC1CC(C)CN(CCCNC(=O)c2ccc3nc(N4CCCCC4)sc3c2)C1 (stereo not given),-1.8,-0.9,-8.0,-6.7,6230
Cc1ccc(-n2ccnc2N2CCN(C(=O)c3ccc(C)c(C)c3)CC2)cc1,·,·,·,36.0*,·
CCCCCCCC(=O)NNC(=O)c1ccc([N+](=O)[O-])cc1,-1.7,-3.6,-4.6,-25.6,24645*
CC(C)Cn1c(SCC(=O)c2ccc(Cl)s2)nnc1-c1ccco1,-2.5,0.8,1.0,-9.4,22317*
SMILES,Anthrax LF inh2,BoNT-A LC inh2,BoNT-F LC inh,SSB-PriA inh,Autofluor counter
Cc1cn2c(-c3cccnc3)nnc2s1,-17.7,5.8,5.7,-13.0,19239*
O=C(Cn1cc([N+](=O)[O-])cn1)Nc1ccn(Cc2c(F)c(F)c(F)c(F)c2F)n1,-1.1,0.5,-1.2,-9.9,22598*
Cc1cccc(OCc2nnc(SCC(=O)N(C(C)C)C(C)C)n2Cc2ccco2)c1C,0.2,0.4,2.8,-21.5,16236*
COc1ccc2c(c1)CCC[C@@]2(O)CNC(=O)c1ccccc1C(F)(F)F,·,·,·,5.0,·
O=C(CSc1ccc(-c2ccc(-n3ccnc3)cc2)nn1)NCc1ccccc1Cl,·,·,·,1.0,·
Cn1nc(C(F)(F)F)c(C(=O)Nc2cccc(Cl)c2)c1Cl,-1.4,-3.4,-8.8,-22.3,25124*
CC(=O)NCCn1c(SCc2ccccc2C)nc2ccccc2c1=O,-15.3,2.9,-3.0,8.1,7911
Cc1cccc2cc(C#N)c(NCCCn3ccnc3)nc12,5.1,3.2,1.1,-3.6,19585*
Cc1csc(C(=O)N2CCC(N3CCCC3COCc3ccccc3)CC2)c1 (stereo not given),·,·,·,-3.0,·
COc1cccc(NC(=O)Cn2c(=O)oc3ccccc32)c1,-1.5,-1.2,-2.5,-30.1,23609*
CC(C)n1c2ccc(Br)cc2c2nc3ccccc3nc21,·,·,·,4.0,·
COc1ccc(N=C2OC(=Cc3sc(=S)n(CC4CCCO4)c3O)N=C2C#N)cc1 (stereo not given),·,·,·,1.6,·
O=C(NCc1ccco1)c1ccccc1-c1ccccc1,-4.3,0.6,2.7,3.9,22200*
Cc1nc2nc(Cc3ccccc3)[nH]n2c(=O)c1Cc1ccccc1,-5.3,-4.0,-42.8,-0.1,4953
CN(Cc1ccccc1)Cc1nc2c([nH]1)c(=O)[nH]c(=O)n2C,-3.2,-0.9,-2.1,-8.5,16968*
CC(C)CC(C(=O)NCC1CCCO1)N(C(=O)Cn1nnc(-c2ccc(F)cc2)n1)c1cccc(C(F)(F)F)c1 (stereo not given),-0.7,?,-1.6,-0.6,23362*
S=C(NN=Cc1ccccn1)N(Cc1ccccn1)Cc1ccccn1,21.0,12.2,16.7,95.6*,3814
O=C1CCSCC(C(=O)Nc2ccccn2)N1 (stereo not given),·,·,·,-1.0,·
Cc1ccccc1/C(N)=N/OC(=O)/C=C/c1ccccc1,-3.8,1.4,0.0,·,22804*
CCOc1ccc(C2=Nn3c(nnc3-c3ccc(OC)cc3)SC2)cc1,-11.6,5.3,7.2,-11.6,17851*
CN(C)c1cccc(C(=O)N2CCC(CSCc3ccco3)CC2)c1,·,·,·,29.0*,·
CCOC(=O)c1nn(-c2ccc(Cl)cc2)c2nc(-c3ccc(C)cc3)c(C#N)c(=O)n12,3.2,0.1,2.0,-13.1,2938
COC(=O)c1ccc(C2C(=C(O)c3ccc(OC)cc3)C(=O)C(=O)N2c2cc(C)on2)cc1 (stereo not given),·,·,·,-5.6,·
CCc1cc(C(Cc2ccccn2)=NNc2ccccc2)c(O)cc1O,·,·,·,15.8,·
COc1ccc(C)cc1Nc1n[n+](-c2ccccc2)c(-c2c(Cl)cccc2Cl)s1,·,·,·,38.8*,·
SMILES,Anthrax LF inh2,BoNT-A LC inh2,BoNT-F LC inh,SSB-PriA inh,Autofluor counter
NC(=O)c1cc(S(=O)(=O)NC2CCCCC2)co1,-2.2,?,-2.6,-12.8,22647*
CC(/C=C/c1ccccc1F)=NNC(=O)c1ccc(Cl)cc1,·,·,·,-5.8,·
COC(=O)c1ccc(C(=O)NCC2CCN(c3ncccc3C#N)CC2)cc1,·,·,·,-2.0,·
Cc1ccc(C(=O)COc2nc(C)cc(C)c2C#N)cc1,-0.2,-1.1,-2.6,-7.0,22443*
O=C(Nc1cnn(C[C@H]2COc3ccccc3O2)c1)c1cccc(C(F)(F)F)c1,·,·,·,-11.0,·
CC(C)(C)OC(=O)N1CCCC1C(=O)N1CCc2ccccc21 (stereo not given),-24.6,?,14.4,-4.1,16582*
O=C(O)C1C(c2ccccc2)C(C(=O)Oc2ccccc2)C1c1ccccc1 (stereo not given),0.1,-1.5,-5.5,-2.7,24658*
Cc1ccc(C(=O)CSc2cccc3cccnc23)c(C)c1,·,·,·,17.4,·
COCCC(=O)c1c(N)n(C)c(=O)n(C)c1=O,·,·,·,-12.0,·
O=[N+]([O-])c1ccccc1NCCOc1ccccc1,-5.2,-2.4,-18.3,38.6*,7612
Clc1ccc(-c2noc(CN3CCOCC3)n2)cc1,?,-5.5,-1.6,-3.0,3726
